Experimental data as given in PubChem BioAssay (NCATS).
Records with an inconclusive call do not appear. Where a call stands in place of a potency, no number is given. Activity calls are given as the source filed them. The call rests on the fitted dose curve; tested in HEK293 reporter line.

Assay: qHTS for Inhibitors of the Functional Ribonucleoprotein Complex (vRNP) of Lassa (LASV) Arenavirus: LASV Primary Screen - GLuc reporter signal (AID 1347082); further: nearly all actives have a fitted effect of over 60% in size
Conditions: LASV minigenome vRNP, Gaussia luciferase reporter; series mostly up to 57.5 µM
For `COCCOC(=O)C1=C(C)NC(C)=C(C(=O)OC(C)C)C1c1cccc([N+](=O)[O-])c1` (centres undefined), the Potency was “inactive”. With `CC(C)(C)CC(C)(C)c1ccc(O)c(-n2nc3ccccc3n2)c1` the Potency was “inactive”. With `C[C@H]1C[C@H](O)c2ccsc2S1(=O)=O` the Potency was “inactive”. In the case of `CCN1CCC[C@H]1CNC(=O)c1c(O)c(Cl)cc(Cl)c1OC`, the Potency is reported as “inactive”. With `O=C(O)CN(CCN(CC(=O)O)CC(=O)O)CCN(CC(=O)O)CC(=O)O` the Potency was “inactive”. With `O=C1OC2(c3ccccc31)c1cc(Br)c(O)c(Br)c1Oc1c2cc(Br)c(O)c1Br` the Potency was “inactive”. For `CC(=O)OC(C)OC(=O)C(C)c1ccc(-c2ccccc2)c(F)c1` (centres undefined), the Potency was “inactive”. With `CC1CC(OC(=O)c2ccccc2O)CC(C)(C)C1` (centres undefined) the Potency was “inactive”. In the case of `CC(=O)OCC(COC(C)=O)OC(C)=O`, the Potency is reported as “inactive”. With `CN1C(CSCC(F)(F)F)Nc2cc(Cl)c(S(N)(=O)=O)cc2S1(=O)=O` (centres undefined) the Potency was “inactive”. With `O=C(CCBr)N1CCN(C(=O)CCBr)CC1` the Potency was “inactive”. With `CCN1CCCC1CNC(=O)c1cc(S(=O)(=O)CC)c(N)cc1OC` (centres undefined) the Potency was “inactive”. With `O=c1[nH]cnc2[nH]ncc12` the Potency was “inactive”. In the case of `NC1CCN(c2nc3c(cc2F)c(=O)c(C(=O)O)cn3-c2ccc(F)cc2F)C1` (centres undefined), the Potency is reported as “inactive”. For `COc1cc(C(=O)OC(COCCC(C)C)CN2CCOCC2)cc(OC)c1OC` (centres undefined), the Potency was “inactive”. For `O=C(O)Cn1cnnn1`, the Potency was “inactive”. With `COC(=O)CCCCC(CCSS/C(CCO)=C(\C)N(C=O)Cc1cnc(C)nc1N)SC(C)=O` (centres undefined) the Potency was “inactive”. In the case of `O=[N+]([O-])c1cncn1CCN1CCOCC1`, the Potency is reported as “inactive”. For `CCCCC(CC)CNC(=O)CC(C)OC(=O)CCC(=O)O` (centres undefined), the Potency was “inactive”.
